Results on 21 molecules are retold here after PubChem BioAssay (NCI).

This is part of a sample that, as a whole, favours compounds with a hit. Of some 79,000 tested, about 15% had one in any assay. Values without a mark were called inactive. The source made the active and inactive calls. No stated cut-off is given here; in the data, active means growth inhibition above about 70%; inactive means the rest. Where a SMILES comes first, the peptide text is derived from it. The star is where a group is joined. Boc = CC(C)(C)OC(=O)*

Assay [1] can be described thus: NCI Yeast Anticancer Drug Screen. Data for the rad50 strain (AID 155).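 Further: 0% = growth of vehicle-only cultures of the same strain.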 The following applies: S. cerevisiae rad50 strain growth inhibition; at 50.0 µM; hits give high values. A digest of the protocol: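 A DNA repair-deficient yeast mutant serves as the test organism; compound-induced growth inhibition is calculated against vehicle-treated cells.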
Assay [2] is described as follows: NCI Yeast Anticancer Drug Screen. Data for the mec2-1 strain (AID 157). The following applies: S. cerevisiae mec2-1 strain, at 50.0 µM, hits give high values. A digest of the protocol: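 Growth inhibition is read against vehicle-treated controls after compound exposure of the mec2-1 yeast strain, which is defective in DNA damage repair or cell cycle control.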
Assay [3] is described as follows: NCI Yeast Anticancer Drug Screen. Data for the sgs1 mgt1 strain (AID 161).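 Further: 0% = growth of cultures given vehicle only.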 Conditions: S. cerevisiae sgs1 mgt1 strain, at 50.0 µM, hits give high values. A digest of the protocol:
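Yeast cells carrying a defined DNA-repair defect were exposed to test compounds. Growth inhibition was measured relative to vehicle-treated controls.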

Assay [4] can be described thus: NCI Yeast Anticancer Drug Screen. Data for the cln2 rad14 strain (AID 165).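 Further: 0% = growth equal to vehicle treated cultures.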 Conditions: S. cerevisiae cln2 rad14 strain, at 50.0 µM, hits give high values. A digest of the protocol: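 Growth inhibition, relative to vehicle-treated controls, is the read-out. The test organism is a yeast strain with defined genetic alterations, cln2 rad14.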
Assay [5] is described as follows: NCI Yeast Anticancer Drug Screen. Data for the bub3 strain (AID 167). The following applies: S. cerevisiae bub3 mutant strain, at 50.0 µM, hits give high values. A digest of the protocol: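 Inhibition values come from growth of compound-treated mutant yeast normalised to vehicle-treated controls.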
Assay [6] in a line: NCI Yeast Anticancer Drug Screen. Data for the mlh1 rad18 strain (AID 175). The following applies: S. cerevisiae mlh1 rad18 strain growth inhibition; at 50.0 µM; hits give high values. A digest of the protocol:
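Cells of a genetically altered yeast strain, deficient in DNA damage repair, were treated with compound. Their growth was then compared with that of vehicle-treated cultures to give inhibition.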

As to `Cc1cc(NC(=O)C(=O)CC(=O)c2cccnc2)no1`, the growth inhibition in assay [1] is -59%; in assay [2], -1.8%; in assay [3] it was -8.2%; in assay [4], -52.1%; in assay [5], -6.2%; in assay [6], -4.15%.
Turning to `COC1=C(OC)C(=O)C(COC2CCCCO2)=CC1=O` (stereo unspecified), the growth inhibition in assay [1] was -4.9%; in assay [2], -1.45%; in assay [3] it was 8.75%; in assay [4] it was 87.5% (active); in assay [5], 10.6%; in assay [6], -6.65%.
Take `CCOC(=O)C1=C(SC)SC(C(=O)OCC)C2C=C(C)C=CN12` (stereo unspecified): the growth inhibition was -5.2% in assay [1]; -19.4% in assay [2]; -10.7% in assay [3]; 5.05% in assay [4]; -32.9% in assay [5]; 3.75% in assay [6].
With `CCC(=O)N(O)C(C)(C)C`, the growth inhibition in assay [1] was 10.8%; in assay [2] it was 0.65%; in assay [3] it was 14.7%; in assay [4], 7.55%; in assay [5], 7.2%; in assay [6], 22.1%.
`CCCCn1c(=S)[nH]c2c(=O)n(C)c(=O)n(C)c21`: the growth inhibition in assay [1] was 4.95%; in assay [2], 4.3%; in assay [3], 7.55%; in assay [4], -14.4%; in assay [5], -7.35%; in assay [6] it was 4%.
Regarding `Nc1nc(N)nc(CCC(Br)(Br)Br)n1`, the growth inhibition in assay [1] was 26.6%; in assay [2] it was 4.75%; in assay [3], 30.8%; in assay [4] it was 19.9%; in assay [5], 21.9%; in assay [6] it was 11.1%.
In the case of `CC(=O)CCn1c(=S)sc2ccccc21`, the growth inhibition in assay [1] was -6.3%; in assay [2] it was 30.2%; in assay [3], 59.5%; in assay [4], 12.2%; in assay [5], 29.7%; in assay [6] it was -28.6%.
As for `CCOC(=O)NN1C(=O)c2cccc3c([N+](=O)[O-])ccc(c23)C1=O`, the growth inhibition in assay [1] is 86.2% (active); in assay [2] it was 61.9%; in assay [3], 93.5% (active); in assay [4], 88.4% (active); in assay [5], 78.3% (active); in assay [6], 85.8% (active).
For the molecule `CCOC(=O)/C(C#N)=C(\CC)c1ccccc1`, the growth inhibition in assay [1] was -8.5%; in assay [2], -8.85%; in assay [3], -3.85%; in assay [4] it was -0.15%; in assay [5], -8.85%; in assay [6] it was -21.5%.
With `CCOC(=O)CC(=O)c1ccc(Cl)cc1`, the growth inhibition is 15.1% in assay [1]; 12.9% in assay [2]; 11.4% in assay [3]; 6.95% in assay [4]; -12.8% in assay [5]; -7.65% in assay [6].
With `COC1=CC(=O)C(CCC(C)=O)=CC1=O`, the growth inhibition in assay [1] was -41.3%; in assay [2] it was -29.6%; in assay [3] it was -9.55%; in assay [4] it was -16.4%; in assay [5], 15.2%; in assay [6], -4.3%.
With `O=C1CSc2nc3c(Cl)cc(Cl)cc3c(=O)n21`, the growth inhibition was 15.7% in assay [1]; 24.6% in assay [2]; 54.1% in assay [3]; 8.2% in assay [4]; 30.2% in assay [5]; 46.1% in assay [6].
`O=C(c1ccccc1)N1C2C3CC(OCc4ccccc4)(OCc4ccccc4)C(O3)C21` (stereo unspecified): the growth inhibition is -8.35% in assay [1]; -3.3% in assay [2]; -16.4% in assay [3]; -12.6% in assay [4]; 16.8% in assay [5]; -9.95% in assay [6].
For the molecule `O=c1[nH]cc(Nc2ccccc2)c(=O)[nH]1`, the growth inhibition was -1.1% in assay [1]; 2.35% in assay [2]; 4.95% in assay [3]; -35.2% in assay [4]; -29.6% in assay [5]; -9.65% in assay [6].
For `COC(=O)C1(C)CCCC2(C)C3CC4OC4(C(C)C)CC3(O)CCC12` (stereo unspecified), the growth inhibition was -4.5% in assay [1]; 6.85% in assay [2]; 4% in assay [3]; -8.4% in assay [4]; -12.1% in assay [5]; 42.1% in assay [6].
Consider `CCOC(=O)C(CC(C)C)NC(=O)C(Cc1ccccc1)NC(=O)CNC(=O)OC(C)(C)C` (stereo not drawn) (Boc-Gly-Phe-Leu-OEt; configuration not given here), for which the growth inhibition in assay [1] is 7.65%; in assay [2], 7.35%; in assay [3], 9.45%; in assay [4], -11.7%; in assay [5], 7.2%; in assay [6], 18.2%.
For the molecule `CC(=O)C(C)c1nc(=S)[nH]c(=S)[nH]1` (stereo unspecified), the growth inhibition was 11.4% in assay [1]; 12.2% in assay [2]; 22.4% in assay [3]; 9.1% in assay [4]; -1.35% in assay [5]; 4.85% in assay [6].
Consider `C=CCNC(=S)/N=C\c1c(C)[nH]n(-c2ccccc2)c1=O`, for which the growth inhibition was -23.8% in assay [1]; -27.2% in assay [2]; -24.6% in assay [3]; -17.6% in assay [4]; -17.6% in assay [5]; -5.7% in assay [6].
As for `Clc1ccc(-c2nnc(-c3cccc4ccccc34)o2)cc1Cl`, the growth inhibition in assay [1] is 10.1%; in assay [2] it was -32.3%; in assay [3] it was -29.5%; in assay [4] it was 54%; in assay [5] it was -47.9%; in assay [6], -15%.
Consider `O=C(c1ccccc1)c1ccc2ccc(F)cc2c1C(=O)O`, for which the growth inhibition in assay [1] is -4%; in assay [2] it was 17.9%; in assay [3], 2.05%; in assay [4], -17.9%; in assay [5] it was 16.6%; in assay [6], -7.7%.
On to `CC(NC(=O)OCc1ccccc1)NC(=O)OC(C)(C)C` (stereo unspecified), for which the growth inhibition in assay [1] was -47%; in assay [2], -63.5%; in assay [3], -18.9%; in assay [4] it was -13.2%; in assay [5], -14.6%; in assay [6], -26.8%.
